Most compounds without a hit are left out; they make up all but 7.4% or so of the library.
ELG1 genotox = qHTS screen for small molecules that induce genotoxicity in human embryonic kidney (HEK293T) cells expressing luciferase-tagged ELG1; AID 504466, 2011; HEK293T ELG1-luciferase reporter, luminescence, 16 h; Potency, µM (highest dose often 46 µM), hits mostly activators; actives 1.3% (n = 330,000); note: nearly all actives have a fitted effect of over 60% in size
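Step 1: seed 2,000 HEK293T ELG1-luciferase cells per well. Step 2: add compound or DMSO, incubate 16 hr at 37 °C. Step 3: ONE-Glo, 30 min at room temperature, read luminescence.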
FLuc modulator = qHTS profiling assay for firefly luciferase inhibitor/activator using purifed enzyme and Km concentrations of substrates (counterscreen for miR-21 project) | Potency, µM (doses to about 57.5 µM), actives largely listed as inhibitors | purified FLuc, Km substrates, luminescence inhibition | AID 588342, 2011 | Luciferin 4-monooxygenase (Photinus pyralis), P08659 | actives 6.9% (n = 360,000); note: nearly all actives have a fitted effect of over 55% in size
Target sequence (P08659 whole entry, looked up): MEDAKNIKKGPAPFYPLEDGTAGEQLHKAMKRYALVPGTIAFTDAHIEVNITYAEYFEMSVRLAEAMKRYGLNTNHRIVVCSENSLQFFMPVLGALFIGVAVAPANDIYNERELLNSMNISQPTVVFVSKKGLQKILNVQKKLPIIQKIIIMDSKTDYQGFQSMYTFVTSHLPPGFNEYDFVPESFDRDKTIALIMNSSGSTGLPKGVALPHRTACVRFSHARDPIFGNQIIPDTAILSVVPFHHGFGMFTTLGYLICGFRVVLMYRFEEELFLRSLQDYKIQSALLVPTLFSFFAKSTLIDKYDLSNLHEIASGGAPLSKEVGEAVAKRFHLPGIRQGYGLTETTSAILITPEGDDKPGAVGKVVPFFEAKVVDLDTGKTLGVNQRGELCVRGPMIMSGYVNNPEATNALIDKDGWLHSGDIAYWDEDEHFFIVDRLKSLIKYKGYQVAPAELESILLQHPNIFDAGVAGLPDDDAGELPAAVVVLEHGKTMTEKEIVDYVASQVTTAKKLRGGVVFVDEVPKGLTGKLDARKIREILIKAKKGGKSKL
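Purified P. pyralis luciferase (10nM final) with 10uM D-luciferin and 10uM ATP (Km levels) in 50mM Tris acetate pH 7.5, 10mM Mg acetate, 0.01% Tween-20, 0.05% BSA; qHTS 6-point titration, ~60 µM downward; luminescence read.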
p53 reactivation = qHTS assay for re-activators of p53 using a Luc reporter | Potency, µM (highest dose often 92.2 µM), usual class: activators | AID 504706, 2011 | actives 0.063% (n = 320,000) | H1299 p53-A138V BP100-luciferase reporter, luminescence, 24 h; note: nearly all actives have a fitted effect of over 45% in size
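H1299 (p53-null), stable ts p53-A138V + BP100-Luc; 1000 cells/well, Opti-MEM/10% FBS; cpd 4 pt, 1:5; 24 h, 37 deg C, 5% CO2; detection reagent 10 min RT; luminescence.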
NPC1 promoter act = qHTS Assay for NPC1 Promoter Activators. actives 2.4% (n = 320,000). Huh7 NPC1 promoter luciferase reporter, 24 h. AID 485313, 2010. Potency, µM (doses to about 9.22 µM), actives largely listed as activators; note: nearly all actives have a fitted effect of over 60% in size
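NPC1 promoter–luciferase Huh7 cells; 24 h compound; luminescence.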
Rab9 promoter act = qHTS Assay for Rab9 Promoter Activators. Huh7 Rab9 promoter-luciferase reporter, luminescence, 24 h. Potency, µM (titrated, usually from 9.22 µM), hits mostly activators. actives 2.8% (n = 320,000). AID 485297, 2010; note: nearly all actives have a fitted effect of over 60% in size
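Measured in stably transfected Huh7 cells bearing a Rab9 promoter–luciferase construct: 24 h compound treatment at 37 °C, followed by luminescence detection.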
SMN2 splice up = qHTS Assay for Enhancers of SMN2 Splice Variant Expression; Potency, µM (top dose mostly 46.1 µM), actives largely listed as activators; actives 2.8% (n = 210,000); HEK293 SMN2-luciferase splicing reporter, luminescence, 30-36 h; note: nearly all actives have a fitted effect of over 55% in size
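HEK293 cells carry an SMN2 […]–luciferase reporter in which exon 7 inclusion puts luciferase in frame. Cells were plated 10-12 h before compound addition, then incubated 30-36 h at 37C. ONE-Glo luminescence was read; sodium butyrate at 4.5 mM final served as control.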
Hits are given with their value; – = inactive; ? = inconclusive; · = no result shown; [ ] = dose if it differs, or a comment. Calls come from the whole dose curve; as a rule, active = well fitted curve in the direction sought with a large enough effect; inconclusive = small, poorly fitted or top-dose-only effect, or another doubt; inactive = no such curve, though single readings can be large; an effect the other way counts as inactive or inconclusive.

SMILES | ELG1 genotox | FLuc modulator | p53 reactivation | NPC1 promoter act | Rab9 promoter act | SMN2 splice up
Cc1ccc(Cl)cc1N1CCN(C(=O)c2ccc3c(c2)N(Cc2ccccc2F)C(=O)c2ccccc2S3=O)CC1 (stereo not given) | · | – | · | · | · | –
COc1ccc(C(=O)Nc2ccc(Nc3ccccc3)cc2)cc1OC | – | ? | – | – | – | ·
CN(C)S(=O)(=O)c1cccc(NC(=O)COC(=O)CCOc2ccccc2)c1 | – | – | – | – | – | –
CCOc1ccc(-n2nc3cc(C)c(N)cc3n2)cc1 | ? | 0.338µM | – | 0.447µM | 0.447µM | ·
Cc1cc(C)c2sc(NC(=O)c3ccc(N4C(=O)CCC4=O)cc3)nc2c1 | – | 2.4µM | – | – | – | ·
COC(=O)C1CCCCN1C(=O)CCc1nnc(CCc2c[nH]c3ccccc23)o1 (stereo not given) | – | – | – | – | – | ·
CCOc1ccc(Nc2nc3ccccc3n3cnnc23)cc1 | – | 13.5µM | – | – | – | ·
CNc1cccc2c1C(=O)c1ccccc1C2=O | ? | 9.5µM | ? | – | ? | ?
O=C(NCc1ccco1)/C(=C\C=C\c1ccccc1)NC(=O)c1ccccc1Br | – | 27µM | – | – | – | –
CC1CC1C(=O)OCC(=O)Nc1ccc(N=Nc2ccccc2)cc1 (stereo not given) | 16µM | ? | ? | 3.2µM | 1.8µM | 13µM
Cc1nc(/N=C(\N)Nc2ccccc2)nc2ccccc12 | – | 12µM | – | ? | – | –
Cc1ccc2sc(-c3ccc(N)cc3)nc2c1 | · | 0.169µM | · | · | · | 0.631µM
C=CCc1c(C)nc2c(OC)cccc2c1Cl | – | 13.5µM | – | – | – | ·
C/C(=N\NC(=O)c1ccccc1)c1ccc2c(c1)OCO2 | 18.4µM | 15.1µM | – | ? | 2.82µM | –
O=C(O)CSc1nnc(CSc2nc3ccccc3s2)n1-c1ccccc1 | – | ? | – | – | – | –
FC(F)Oc1ccc(NC(=S)NC2CCSc3ccccc32)cc1 (stereo not given) | – | – | – | – | – | ·
O=C(COc1ccc(-c2nnco2)cc1)Nc1c(Cl)cccc1C(F)(F)F | – | – | – | – | – | ·
Cc1ccc(C(=O)COc2ccccc2N2C(=O)c3ccccc3C2=O)cc1 | ? | – | – | ? | ? | 20µM
C/C(=N\Nc1nc2ccc(Cl)cc2o1)c1ccccc1 | – | 17µM | – | – | ? | ·
CCCc1cc(=O)[nH]c(SCC(=O)Nc2sc3c(c2C#N)CCC(C)C3)n1 (stereo not given) | – | 27µM | – | – | – | –
Cc1cc(=O)n2[nH]c(-c3ccccc3)cc2n1 | · | ? | · | · | · | –
COc1cc(OC)cc(C(=O)Nc2nnc(NC(=S)Nc3ccccc3)s2)c1 | – | – | – | – | – | –
O=C(N/N=C/c1c[nH]c2ccccc12)c1cc(Br)ccc1O | – | 26.9µM | – | – | – | ·
O=C(/C=C/c1ccccc1)N1CCC[C@H]1CO | – | – | – | – | – | –
CCOC(=O)c1ccc(-n2c(C)ccc2C)cc1 | – | – | – | – | – | –
SMILES | ELG1 genotox | FLuc modulator | p53 reactivation | NPC1 promoter act | Rab9 promoter act | SMN2 splice up
O=c1[nH]c(=O)c2cc([N+](=O)[O-])cc([N+](=O)[O-])c2[nH]1 | – | ? | – | – | – | –
Cc1ccc(NC(=O)Cn2cc3c(n2)CCC(C)C3)cc1C (stereo not given) | · | – | · | · | · | –
Cc1ccc(C(=O)N/N=C/c2ccc(OC(=O)c3ccccc3Cl)cc2)cn1 | – | – | – | – | – | ·
COC(=O)c1ccc(C(NC(=O)OCc2ccccc2)/C(=C/[C@@H](C)C(=O)NCc2ccc(OC)c(OC)c2)c2cccnc2)cc1 (stereo not given in full) | · | · | · | · | · | –
COc1ccc2cc3cc(C(=O)NC(C)C)oc3nc2c1 | ? | 17µM | ? | ? | 2µM | ·
COc1ccc(C2C(C(=O)c3cccs3)=C(O)C(=O)N2Cc2cccnc2)cc1OC (stereo not given) | ? | 19µM | – | ? | ? | ·
CCN1CCN(CC(=O)Nc2sc3c(c2C#N)CCC(C)C3)CC1 (stereo not given) | – | – | ? | – | – | –
O=C(NCc1ccccn1)c1ccc(-c2ccccc2)cc1 | ? | 12µM | – | ? | ? | ·
COC(=O)c1cccc(NC(=O)C2CCN(S(=O)(=O)Cc3ccccc3)CC2)c1C | · | – | · | · | · | ·
CC1(C)CC(=O)c2sc(NC(=O)c3ccc4ncsc4c3)nc2C1 | ? | 1.9µM | – | ? | ? | 11µM
CN(C)c1ccc(/C=N/NC(=O)c2ccn(C)n2)cc1 | ? | 3.8µM | – | 2.5µM | 4.5µM | ·
COc1cccc(NC(=O)CN(C)C(=O)CNC(=O)c2ccc(Oc3ccccc3)cc2)c1 | – | 6µM | ? | – | ? | ·
COc1ccc2c(c1OC)C(=O)N1N=C(c3ccc(Cl)cc3)CC21 (stereo not given) | – | ? | – | – | – | –
CC(C)(C)NS(=O)(=O)c1ccc(N2C(=O)c3ccccc3C2=O)cc1 | – | – | – | – | – | –
CCCCN1C(=O)C(=O)N(CC(=O)Nc2cc(S(=O)(=O)N(C)C)ccc2C)C1=O | – | – | – | – | – | ·
Cc1ccc2oc(=O)c3cnn(CC(=O)N4CCN(c5cc(Cl)ccc5C)CC4)c3c2c1 | · | – | · | · | · | –
O=C(Nc1ccccc1)c1ccc(OC(=O)c2cc3ccccc3o2)cc1 | ? | – | – | – | – | –
CC(C)n1cnc2cc(NCc3nc4ccccc4n3C)ccc21 | 15µM | 4.8µM | ? | 1.3µM | 1.1µM | 2.8µM
CCOC(=O)c1cccc(NC(=O)c2cc(S(=O)(=O)N3CCCCCC3)cn2C)c1 | · | – | · | · | · | ·
Cc1ccc2occ(CC(=O)N3CCN(c4cccc(Cl)c4)CC3)c2c1 | · | – | · | · | · | –
CN(C)c1ccc(C(CNC(=O)c2cccc(C(F)(F)F)c2)N2CCCC2)cc1 (stereo not given) | · | – | · | · | · | ·
COc1ccc(/C=C/C(=O)c2cc(Br)ccc2O)cc1OC | – | – | – | – | – | –
NC(=O)C1=C[C@H](c2ccc3c(c2)OCO3)C[C@H](OCc2ccc(CO)cc2)O1 | ? | 15µM | – | ? | ? | ·
Cc1nc2ccc(NC(=O)N(C)c3ccccc3)cc2s1 | ? | 13.5µM | ? | ? | ? | 22.4µM
O=C1OC(/C=C/c2ccc(Cl)cc2)=NC/1=C/c1ccco1 | – | – | – | – | – | –
SMILES | ELG1 genotox | FLuc modulator | p53 reactivation | NPC1 promoter act | Rab9 promoter act | SMN2 splice up
O=C1C(C=NCc2ccco2)=C(O)c2ccccc21 | 5.2µM | 6.7µM | ? | – | – | ?
COc1ccc(C(=O)NCC(=O)N/N=C/C(C)=C/c2ccccc2)cc1OC | – | 17µM | – | – | – | –
S=C(Nc1cccc(Cl)c1)NC1CCCCC1 | – | ? | – | – | – | –
CCOc1ccccc1NC(=O)Cn1c(=O)n(Cc2ccc(C(=O)NCCCOC)cc2)c(=O)c2ccccc21 | · | – | · | · | · | –
CCN(c1ccccc1)S(=O)(=O)c1ccc2ccccc2c1 | – | – | – | – | –[1.84 µM] | ·
O=C(O)c1cccc(NN=C2c3ccccc3-c3ccccc32)c1 | – | 27µM | – | – | – | –
